Compound activity as filed in PubChem.
PrP UTR inh = inhibition of PrP 5' UTR reporter expression; cell-based PrP 5' UTR mRNA reporter, plate reader; inhibition, % (test concentration not listed); 340,000 compounds, 0.35% hits; AID 488862; in the data active = inhibition above about 52%; also: 0 = median of the neutral control wells
Sa RN4220 lethal = S. aureus RN4220 growth inhibition. OD600, 16 h. inhibition, % (test concentration not listed). 330,000 compounds, 0.33% hits. AID 1259311; in the data active = inhibition above about 85%;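 also: plate controls were untreated cells for no effect and reference antibiotic for full effect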
ugtP null kill = compounds lethal to S. aureus RN4220 ugtP deletion mutant. 330,000 compounds, 0.54% hits. AID 1259309. growth inhibition, % (concentration not given with the values). OD600 growth, 16 h; in the data active = growth inhibition above about 68%;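 also: plate controls were untreated wells for no effect and antibiotic for full effect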
PfHsp40 yeast = rescue of PfHsp40-mediated yeast toxicity; growth rescue, % at 12.5 µM; 340,000 compounds, 0.68% hits; S. cerevisiae expressing PfHsp40, growth rescue, ATP luminescence; in the data active = growth rescue above about 28%, passing the limit was not always enough;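 also: yeast W303a lacking pdr1 and pdr3 grown in galactose medium; growth measured after three days at 30 °C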
PrPC TRFRET = inhibitors of human cell surface prion protein PrPC; TR-FRET read-out; P04156; inhibition, % at 13.8 µM; 370,000 compounds, 0.43% hits; in the data active = inhibition above about 24%; also: 0% = median of the test wells and 100% = reference compound wells
CCHFV vOTU inh = CCHFV vOTU protease inhibition. Pep-AMC fluorescence. inhibition, % at 11.5 µM. 370,000 compounds, 0.55% hits; in the data active = inhibition above about 30%; also: 0% = vehicle wells with enzyme and 100% = no enzyme wells
The depositor's hits bear a star; ? = inconclusive; . = no result given. The list is not random: actives were taken first. Their share in the collection is about 2.1%.

SMILES | PrP UTR inh | Sa RN4220 lethal | ugtP null kill | PfHsp40 yeast | PrPC TRFRET | CCHFV vOTU inh
CC(=NNC(=O)C1COc2ccccc2O1)c1cc2ccccc2o1 (stereo unspecified) | . | -2 | 4 | . | . | .
CC(CC(=O)Nc1ccc(N(C)C)cc1)=NNC(=O)c1cnccn1 | . | 8 | 5 | . | . | .
O=C(NN=CC=Cc1ccccc1)c1cc2c(ccc3ccccc32)o1 | . | 2 | -1 | . | . | .
CCCN1CCC(=O)N(C(CSc2ccccc2)CC(C)C)CC1 (stereo unspecified) | . | 8 | 1 | . | . | .
COc1cc(C=NNC(=S)NC2CC3CCC2C3)ccc1O (stereo unspecified) | . | 8 | -2 | . | . | .
COc1ccc([C@@H]2CC=C(C(=O)O)[C@H](c3ccc(Br)cc3)N2S(=O)(=O)c2ccccc2C)cc1 | -27 | 25 | 8 | 14 | 3 | 28
O=Cc1cc2ccccc2nc1SCc1ccc(Cl)c(Cl)c1 | 51 | 56 | 99* | 1 | 1 | 6
C(=NNc1ccccc1)c1nc2ccccc2s1 | . | 3 | 56 | . | . | .
CC1Cc2ccccc2N1C(=S)NC(=O)c1ccc(Cl)cc1Cl (stereo unspecified) | -24 | 10 | 0 | 1 | 1 | 14
CCCCCCNC(=O)c1cccc(-c2ccc(C)c3ccccc23)n1 | -10 | -4 | 90* | -1 | 0 | 8
CCC[C@@H](CN1CCC[C@H]1CN1C(N)=NC[C@H]1CC(C)C)N1C[C@@H]([C@H](C)CC)N(CCc2ccc(Cl)c(Cl)c2)C1=N | 22 | 100* | 100* | -1 | -6 | 2
FCCCOc1ccc(C=NOCc2ccc(Cl)cc2)cc1 | . | -3 | 85* | . | . | .
CCCCC(=O)NNC(=S)NC(=O)c1ccc(C)cc1 | -19 | 37 | 10 | 95* | -7 | -5
CCOc1ccc(NC(=O)C(=O)NCc2ccncc2)cc1 | -24 | -1 | 2 | -2 | 8 | -7
O=C(NC(=S)N1CCc2ccccc21)c1ccc(Br)o1 | -18 | 4 | 0 | 36* | -1 | 8
CC(=O)OC1CC[C@@]2(C)C(=CCC3C2CC[C@]2(C)C(=O)CCC32)C1 (stereo partly specified) | . | -5 | 87* | . | . | .
CCC(=O)Nc1cccc(C2=NOC3(C2)CC(C(N)=O)N(C(=O)c2cc([N+](=O)[O-])cc([N+](=O)[O-])c2C)C3)c1 (stereo unspecified) | . | 5 | 10 | . | . | .
CCOC1OC(C(=O)N2CCN(Cc3ccccc3)CC2)=CC(c2csc3ccccc23)C1CCCO (stereo unspecified) | . | 1 | 4 | . | . | .
OCCC1CC(O)C(O)[C@@]2(OCCc3ccccc32)O1 (stereo partly specified) | . | 0 | -4 | . | . | .
COc1ccc(-c2cc3nc(-c4ccccc4)cc(N4CCN(C(C)=O)CC4)n3n2)cc1 | . | . | . | . | 5 | -25
CCN(CC)c1ccc(C=NNC(=O)c2c(Cl)c(C)nn2C)cc1 | . | 3 | 1 | . | . | .
Cc1ccc(-n2nnnc2C(Cl)c2nnnn2-c2ccc(C)cc2)cc1 | -4 | 97* | 99* | ? | 8 | 0
CCn1nc(-c2cccs2)nc2c(=O)n(C)c(=O)nc1-2 | -9 | 99* | 100* | 0 | . | .
COc1ccc2c(c1)S/C(=C\C(=O)c1ccncc1)N2C | -56 | . | . | 174* | -24 | 14
CSc1nnnn1CCn1nnnc1SC | -1 | -2 | -1 | 0 | 36* | 1
CC1=C(C(=O)O)N2C(=O)C(NC(=O)Cc3ccccc3)C2SC1 (stereo unspecified) | -13 | 27 | 37 | -1 | 1 | -11
Cc1nc2ccccc2c(=O)n1/N=C/c1ccccc1O | -18 | . | . | 0 | -6 | -9
COc1nc(SC)nc(Cl)c1Cc1ccc(OC(C)C)cc1 | -11 | -7 | 92* | -2 | -3 | 11
Cc1cc(CN2CCN(CCC#N)CC2)c(O)c(C2(C)CCCCC2)c1 | -2 | 16 | 84* | 0 | -7 | 7
O=C(NNC1=C(C(=O)C(F)(F)F)CCC1)c1cccc(Cl)c1 | -27 | 100* | 99* | 54* | 7 | -3
